{"source": "PubChem BioAssay (Tox21)", "note": "Where “and” joins values, the source holds several entries; their conditions need not be identical. Equal entries are not always repeated. Inconclusive results are not listed. Some structures have more than one record in an assay (separate samples or runs), and their calls can disagree. Calls of active or inactive are those of the source. The call rests on the fitted dose curve; in most records, active means well fitted cell-killing curve with a large enough effect in the repeat runs; inconclusive means weak or mixed curves; inactive means no such curve, though single readings can be large or run the other way. On the % scale 0 is the no-effect control and ±100 the full control effect; potency means the concentration at half of the fitted maximal effect."}
{"assay": "qHTS assay to identify small molecule antagonists of the peroxisome proliferator-activated receptor delta (PPARd) signaling pathway - cell viability counter screen (AID 743213); further: nearly all actives have a fitted effect of over 50% in size", "settings": "PPARd-bla HEK293H viability, CellTiter-Glo luminescence, 17 h; series mostly up to 62 µM; viability change, negative = cytotoxic: at the top concentration", "description": "U.S. Tox21 Program National Center for Advancing Translational Sciences [NCATS] NIH Chemical Genomics Center [NCGC] U.S. Environmental Protection Agency [EPA] National Institutes of Environmental Health Sciences [NIEHS] National Toxicology Program [NTP] U.S. Food and Drug Administration [FDA] Tox21 Assay Overview: The peroxisome proliferator-activated receptors (PPARs) are lipid-activated transcription factors of the nuclear receptor superfamily with three distinct subtypes namely PPAR alpha, PPAR delta (PPARd) and PPAR gamma. All these subtypes heterodimerizes with Retinoid X receptor (RXR) and have different physiological functions. […] To identify the compounds that inhibit PPAR-delta signaling, GeneBLAzer PPAR delta UAS-bla HEK293H cell line (Invitrogen, Carlsbad, CA, USA) containing a beta-lactamase reporter gene under the control of an Upstream Activator Sequence (UAS) was used to screen the Tox21 compound library. The cytotoxicity of the Tox21 compound library against the PPARd-bla cell line was tested in parallel by measuring the cell viability using CellTiter-Glo assay (Promega, Madison, WI) in the same wells.\nTox21 Assay Protocol Summary: PPARd-bla cells were dispensed at 3000 cells/5uL/well in 1536-well black wall/clear bottom plates using a Multidrop Combi (Thermo Fisher Scientific, Waltham, MA) dispenser. After the assay plates were incubated at 37 C and 5% CO2 for 5 h, 23 nL of compounds dissolved in DMSO, positive controls or DMSO only was transferred to the assay plate by a Pintool station (Kalypsys, San Diego, CA), followed by addition of 1ul L165041 (300 nM, final concentration in the wells). The assay plates were incubated at 37 C for 17 h, and then 1 uL of LiveBLAzerTM B/G FRET substrate was added using a Bioraptr Flying Reagent Dispenser (FRD) workstation (Beckman Coulter, Indianapolis, IN, USA). The assay plates were incubated at room temperature for 2 h and fluorescence intensity was measured by an Envision plate reader (PerkinElmer, Shelton, CT). For cell viability readout that measures cytotoxicity, 3 ul/well of CellTiter-Glo reagent was added into the assay plates using a Bioraptr FRD. After 30 min incubation at room temperature, the luminescence intensity in the plates was measured using a ViewLux plate reader (PerkinElmer)."}
{"smiles": "CCc1cc(C(C)(C)C)c(O)c(C(C)(C)C)c1", "Potency": "inactive"}
{"smiles": "CCCCCCCCCCCCc1ccccc1O", "Potency": "24.2 µM (active) and 21.9 µM (active)"}
{"smiles": "c1cnc2cc3c(cc2n1)C1CNCC3C1", "viability change, negative = cytotoxic": "3.92% (inactive)"}
{"smiles": "NC(N)=NC(=O)Cc1c(Cl)cccc1Cl", "viability change, negative = cytotoxic": "-14.7% (inactive)"}
{"smiles": "CN(C)c1ccc(C(=C2C=CC(=[N+](C)C)C=C2)c2ccccc2)cc1", "Potency": "490 nM (active) and 3.35 µM (active)"}
{"smiles": "c1ccc2n[nH]nc2c1", "Potency": "inactive and 38.9 µM (active)"}
{"smiles": "Nc1cc(Cl)c(-c2cc(Cl)c(N)cc2Cl)cc1Cl", "Potency": "24.5 µM (active)"}
{"smiles": "Cc1occc(=O)c1OC(=O)C(C)C", "viability change, negative = cytotoxic": "8.69% (inactive)"}
{"smiles": "O=c1n(CC2CO2)c(=O)n(CC2CO2)c(=O)n1CC1CO1", "note": "(stereo not given)", "Potency": "inactive"}
{"smiles": "O=C(Cl)c1cccc(C(=O)Cl)c1", "Potency": "inactive"}
{"smiles": "C=C(C)C(=O)O", "Potency": "inactive"}
{"smiles": "CCOc1ccccc1C(N)=O", "viability change, negative = cytotoxic": "6.46% (inactive)"}
{"smiles": "Nc1nc2ccccc2[nH]1", "Potency": "inactive"}
{"smiles": "CC(C)(C)c1ccccc1", "viability change, negative = cytotoxic": "11.2% (inactive)"}
{"smiles": "CCCCCCCCCCCC[N+](C)(C)C", "Potency": "54.9 µM (active) and 15.5 µM (active)"}
{"smiles": "CC(C)(C)c1cc(C(C)(C)C)c(O)c(C(C)(C)C)c1", "Potency": "inactive"}
{"smiles": "CC1COc2c(N3CCN(C)CC3)c(F)cc3c(=O)c(C(=O)O)cn1c23", "note": "(stereo not given)", "viability change, negative = cytotoxic": "1.2% (inactive)"}
{"smiles": "CC(=O)C1=C(C)[C@@H]2C[C@@]3(C1)[C@H](C)CC[C@H]3C2(C)C", "Potency": "inactive"}
{"smiles": "CN(C)c1ccc2nc3ccc(=[N+](C)C)cc-3sc2c1", "Potency": "49 µM (active) and inactive"}
{"smiles": "CC(N)=O", "viability change, negative = cytotoxic": "-7.9% [at 226 µM] (inactive)"}
{"smiles": "CC(=O)Nc1ccc(C(=O)CCl)cc1", "Potency": "inactive and 43.6 µM (active)"}
{"smiles": "CCOC(=O)C(C)C(C)=O", "note": "(stereo not given)", "viability change, negative = cytotoxic": "-23.3% [at 80.4 µM] (inactive)"}
{"smiles": "C#CC(C)(CC)OC(=O)c1ccccc1C(=O)O", "note": "(stereo not given)", "viability change, negative = cytotoxic": "17.1% (inactive)"}
{"smiles": "NC12CC3CC(CC(C3)C1)C2", "viability change, negative = cytotoxic": "-18.7% (inactive)"}
{"smiles": "CC(C)(C)NCC(O)COc1ccccc1OCC1CCCO1", "note": "(stereo not given)", "viability change, negative = cytotoxic": "1.66% (inactive)"}
{"smiles": "COC(=O)[C@H]1[C@H]2C[C@@H]3c4[nH]c5cc(OC)ccc5c4CCN3C[C@H]2C[C@@H](OC(=O)c2cc(OC)c(OC)c(OC)c2)[C@@H]1OC", "Potency": "17.9 µM (active)"}
{"smiles": "c1ccc2c(c1)-c1cccc3c1c-2cc1ccccc13", "Potency": "inactive"}
{"smiles": "NC(N)=Nc1nc(CSCC/C(N)=N/S(N)(=O)=O)cs1", "Potency": "inactive"}
{"smiles": "CCN(CC)C(=O)Nc1ccc(OCC(O)CNC(C)(C)C)c(C(C)=O)c1", "note": "(stereo not given)", "viability change, negative = cytotoxic": "-24.8% (inactive)"}
{"smiles": "C/C=C/c1ccc(OCC)c(O)c1", "viability change, negative = cytotoxic": "9.26% (inactive)"}
{"smiles": "NCCO", "viability change, negative = cytotoxic": "-22.5% (inactive)"}
{"smiles": "O", "Potency": "inactive"}
{"smiles": "CCCNC(C)C(=O)Nc1ccccc1C", "note": "(stereo not given)", "viability change, negative = cytotoxic": "-1.74% (inactive)"}
{"smiles": "Cc1cc(C(C)(C)C)c(O)c(C(C)(C)C)c1", "viability change, negative = cytotoxic": "4.41% (inactive)"}
{"smiles": "NNCCc1ccccc1", "Potency": "inactive"}
{"smiles": "CCCCCCCCCCCCCCCCCl", "viability change, negative = cytotoxic": "18.9% [at 28.9 µM] (inactive)"}
{"smiles": "BrC1CCC(Br)C(Br)CCC(Br)C(Br)CCC1Br", "note": "(stereo not given)", "Potency": "10.4 µM (active)"}
{"smiles": "CC(=O)OCCOCCOCCOC(C)=O", "Potency": "inactive"}
{"smiles": "NCCCCCC(=O)O", "viability change, negative = cytotoxic": "20.1% (inactive)"}
{"smiles": "Cc1cccc2n[nH]nc12", "viability change, negative = cytotoxic": "-11.5% (inactive)"}
